According to the supplement of paper PMC10849652:
The full data set covers some 8,800 targets. This sample favours those with a hit. About 0.5% of all pairs of compound and target were hits.

Experiments:
Experiment in all cases: log2 fold change, soluble protein after heating vs DMSO (PISA); higher = thermal stabilisation; K562 lysate, 10 uM; active = over 0.2 and 3.5 SD of the protein, either way, in both replicates (recomputed)
erlotinib = compound: C#Cc1cccc(Nc2ncnc3cc(OCCOC)c(OCCOC)cc23)c1 [erlotinib]
Outline: (§1)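 To prepare the extract, K562 pellets were dounce-homogenised in PBS pH 7.4 with 1 mM MgCl2, giving crude material at 1 mg/mL protein. This was treated with 10 μM compound for 30 min, then heated in aliquots for 3 min over 48°C-58°C before pooling and addition of NP-40 to 0.5% at 4°C. Centrifugation at 21,000xg for 90 min left soluble protein in the supernatant, which TMTpro 16plex LC-MS/MS quantified with equalised channel sums. Results are log-two fold changes in thermal stability compared with solvent controls, from duplicates.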

[1] = compound: C/C(=N\NC(=O)C1=CC(=CC=C1)S(=O)(=O)N2CCOCC2)/C3=C(C=CC(=C3)Cl)O
Outline: as §1

[2] = compound: C1=CC(=CC=C1C2=NC3=C(N2)C=C(C=C3)C(=O)N)OC4=CC=C(C=C4)Cl
Outline: as §1

[3] = compound: C1=CC2=C(C=CC(=C2)/C=C\3/C(=O)NC(=NCC4=CC=CS4)S3)N=C1
Outline: as §1

[4] = compound: C1=CC2=NC=CN=C2C=C1/C=C/3\C(=O)NC(=O)S3
Outline: as §1

[5] = compound: C1=CC=C(C=C1)C2=NC(=C(N2)C3=CC=NC=C3)C4=CC(=C(C=C4)Cl)O
Outline: as §1

[6] = compound: C1=CC=C2C(=C1)C3=NNC4=CC=CC(=C43)C2=O
Outline: as §1

[7] = compound: C1CCN(C1)C(=O)NC2=CC=CC(=C2)NC3=NC=C(C(=N3)NCCC4=CN=CN4)Br
Outline: as §1

[8] = compound: C1CN(CCC1(CC2=CC=C(C=C2)Cl)N)C3=NC=NC4=C3C=CN4
Outline: as §1

IRAK-1-4 Inhibitor I = compound: C1COCCN1CCN2C3=CC=CC=C3N=C2NC(=O)C4=CC(=CC=C4)[N+](=O)[O-] [IRAK-1-4 Inhibitor I]
Outline: as §1

ibrutinib = compound: C=CC(=O)N1CCC[C@@H](n2nc(-c3ccc(Oc4ccccc4)cc3)c3c(N)ncnc32)C1 [ibrutinib]
Outline: as §1

[9] = compound: CC(=O)c1cnc2ccc(-c3cc(Cl)c(O)c(Cl)c3)nc2c1N[C@H]1CC[C@H](CN(C)C)CC1
Outline: as §1

ralimetinib = compound: CC(C)(C)Cn1c(N)nc2ccc(-c3[nH]c(C(C)(C)C)nc3-c3ccc(F)cc3)nc21 [ralimetinib]
Outline: as §1

[10] = compound: CC(C)(O)CC(=O)NCCn1ccc2ncnc(Nc3ccc(Oc4cccc(C(F)(F)F)c4)c(Cl)c3)c21
Outline: as §1

[11] = compound: CC(C)C1=C2N=C(C=C(N2N=C1)NCC3=CC=CC=C3)NCCCCCCN
Outline: as §1

[12] = compound: CC1=C(C(CC(=O)N1)C2=CC=C(C=C2)C(F)(F)F)C(=O)NC3=C(C=C4C(=C3)C=NN4)F
Outline: as §1

[13] = compound: CC1=C(C2=C(C=C1)C(=O)C3=CC=CC=C3N2CCCN)C
Outline: as §1

[14] = compound: CC1=C(C=C(C=C1)NC(=O)C2=CC(=CC=C2)C(C)(C)C#N)NC3=CC4=C(C=C3)N=CN(C4=O)C
Outline: as §1

[15] = compound: CC1=C(C=C(C=C1)NC(=O)C2=CC(=CC=C2)N(C)C)NC(=O)C3=CC=C(C=C3)O
Outline: as §1

[16] = compound: CC1=CC=C(C=C1)SC2=C3C=C(SC3=CN=C2)C(=O)N
Outline: as §1

Measured: log2 fold change

PAK4 (UniProt O96013)
inactive: erlotinib 0 | [1] -0.076 | [2] 0.072 | [3] 0.052 | [4] -0.006 | [5] -0.005 | [6] 0.335 | [7] 0.469 | [8] 0.124 | IRAK-1-4 Inhibitor I -0.044 | ibrutinib 0.049 | [9] 0.372 | ralimetinib -0.016 | [10] -0.001 | [11] -0.102 | [12] 0.023 | [13] -0.087 | [14] -0.064 | [15] -0.012 | [16] 0.034

OSGEP (UniProt Q9NPF4)
inactive: erlotinib 0.012 | [1] -0.002 | [2] 0.041 | [3] -0.148 | [5] 0.008 | [6] -0.058 | [7] 0.009 | [8] -0.028 | IRAK-1-4 Inhibitor I -0.022 | ibrutinib -0.009 | [9] 0.02 | ralimetinib 0.022 | [10] -0.03 | [11] -0.003 | [12] 0 | [13] 0.001 | [14] 0.012 | [15] -0.057 | [16] -0.002
active: [4] -0.236

NELFA (UniProt Q9H3P2)
Chain of UniProt Q9H3P2 (Q9H3P2 whole entry, looked up): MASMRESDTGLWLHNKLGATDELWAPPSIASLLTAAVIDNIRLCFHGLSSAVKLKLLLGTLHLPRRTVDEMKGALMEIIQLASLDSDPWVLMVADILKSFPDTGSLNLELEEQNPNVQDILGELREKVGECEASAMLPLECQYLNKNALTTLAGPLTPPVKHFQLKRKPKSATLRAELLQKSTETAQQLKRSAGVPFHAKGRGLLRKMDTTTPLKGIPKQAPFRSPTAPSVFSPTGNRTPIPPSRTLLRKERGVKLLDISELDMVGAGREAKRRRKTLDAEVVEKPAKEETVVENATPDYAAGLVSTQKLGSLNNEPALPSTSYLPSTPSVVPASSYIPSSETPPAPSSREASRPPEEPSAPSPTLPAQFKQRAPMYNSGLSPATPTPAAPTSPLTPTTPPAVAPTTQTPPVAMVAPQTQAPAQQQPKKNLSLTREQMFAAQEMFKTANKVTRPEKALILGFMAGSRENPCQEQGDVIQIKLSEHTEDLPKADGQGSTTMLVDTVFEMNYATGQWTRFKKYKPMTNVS
inactive: erlotinib -0.04 | [1] -0.018 | [2] 0.002 | [3] 0.047 | [4] 0.007 | [5] 0.007 | [6] -0.009 | [7] 0.011 | [8] -0.001 | IRAK-1-4 Inhibitor I -0.017 | ibrutinib 0 | [9] 0.001 | ralimetinib -0.038 | [10] 0.003 | [11] -0.012 | [12] 0.008 | [13] 0.008 | [14] -0.022 | [15] -0.04 | [16] -0.024

NUP93 (UniProt Q8N1F7)
Chain of UniProt Q8N1F7 (Q8N1F7 whole entry, looked up): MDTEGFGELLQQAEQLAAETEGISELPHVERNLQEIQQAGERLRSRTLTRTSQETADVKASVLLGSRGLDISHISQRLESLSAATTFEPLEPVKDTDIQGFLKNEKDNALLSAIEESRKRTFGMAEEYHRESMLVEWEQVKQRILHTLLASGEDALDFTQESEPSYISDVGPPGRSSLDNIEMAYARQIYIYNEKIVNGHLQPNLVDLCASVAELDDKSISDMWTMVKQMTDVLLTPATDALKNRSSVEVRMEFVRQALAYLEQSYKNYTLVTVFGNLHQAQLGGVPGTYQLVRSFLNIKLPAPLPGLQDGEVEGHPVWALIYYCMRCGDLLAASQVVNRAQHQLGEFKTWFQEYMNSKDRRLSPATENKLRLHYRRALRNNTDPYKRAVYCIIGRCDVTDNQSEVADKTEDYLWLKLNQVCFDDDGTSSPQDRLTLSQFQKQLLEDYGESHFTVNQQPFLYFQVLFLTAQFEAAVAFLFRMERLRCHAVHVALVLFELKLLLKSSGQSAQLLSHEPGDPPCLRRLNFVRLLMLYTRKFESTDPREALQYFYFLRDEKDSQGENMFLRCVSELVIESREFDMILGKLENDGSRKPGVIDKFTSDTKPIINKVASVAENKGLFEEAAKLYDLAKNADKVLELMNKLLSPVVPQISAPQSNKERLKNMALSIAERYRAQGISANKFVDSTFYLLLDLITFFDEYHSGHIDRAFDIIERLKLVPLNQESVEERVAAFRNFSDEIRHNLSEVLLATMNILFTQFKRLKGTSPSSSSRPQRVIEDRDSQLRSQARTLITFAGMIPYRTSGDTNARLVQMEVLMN
inactive: erlotinib 0.025 | [1] 0.058 | [2] -0.042 | [3] 0.021 | [4] 0.032 | [5] -0.022 | [6] -0.049 | [7] 0.002 | [8] 0.015 | IRAK-1-4 Inhibitor I -0.022 | ibrutinib -0.013 | [9] 0.007 | ralimetinib 0.036 | [10] -0.015 | [11] 0 | [12] 0.027 | [13] 0.019 | [14] -0.029 | [15] 0.036 | [16] 0

OTC (UniProt P00480)
inactive: erlotinib 0.09 | [1] 0.138 | [2] -0.096 | [3] -0.121 | [4] -0.049 | [5] -0.074 | [6] -0.069 | [7] -0.074 | [8] -0.095 | IRAK-1-4 Inhibitor I 0.125 | ibrutinib -0.089 | [9] 0.001 | ralimetinib 0.065 | [10] -0.18 | [11] 0.017 | [12] -0.055 | [13] 0.065 | [14] 0.156 | [15] -0.034 | [16] -0.004

OTUD7B (UniProt Q6GQQ9)
Chain of UniProt Q6GQQ9 (Q6GQQ9 whole entry, looked up): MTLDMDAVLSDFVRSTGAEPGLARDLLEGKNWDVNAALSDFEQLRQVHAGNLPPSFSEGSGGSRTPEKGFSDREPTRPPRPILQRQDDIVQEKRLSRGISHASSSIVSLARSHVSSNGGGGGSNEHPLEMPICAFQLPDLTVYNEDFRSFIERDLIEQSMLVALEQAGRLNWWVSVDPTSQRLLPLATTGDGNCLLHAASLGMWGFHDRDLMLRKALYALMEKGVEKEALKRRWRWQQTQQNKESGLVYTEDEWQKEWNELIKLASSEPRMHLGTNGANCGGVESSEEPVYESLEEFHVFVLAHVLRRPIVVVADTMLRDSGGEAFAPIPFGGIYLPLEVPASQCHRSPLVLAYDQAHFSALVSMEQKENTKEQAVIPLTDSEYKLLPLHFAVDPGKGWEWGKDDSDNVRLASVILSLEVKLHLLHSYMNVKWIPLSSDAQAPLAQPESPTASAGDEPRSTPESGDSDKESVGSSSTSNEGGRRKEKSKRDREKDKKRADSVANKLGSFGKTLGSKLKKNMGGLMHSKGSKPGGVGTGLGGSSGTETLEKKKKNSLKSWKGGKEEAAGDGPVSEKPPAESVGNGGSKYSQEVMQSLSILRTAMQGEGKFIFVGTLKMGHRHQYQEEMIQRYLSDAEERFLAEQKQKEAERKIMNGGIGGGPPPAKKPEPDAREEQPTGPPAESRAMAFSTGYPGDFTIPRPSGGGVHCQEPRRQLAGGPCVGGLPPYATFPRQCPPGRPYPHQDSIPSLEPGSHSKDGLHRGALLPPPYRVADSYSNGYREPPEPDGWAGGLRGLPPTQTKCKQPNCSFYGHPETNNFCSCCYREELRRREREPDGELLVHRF
inactive: erlotinib 0.028 | [1] -0.06 | [2] 0.075 | [3] -0.026 | [4] -0.017 | [5] -0.006 | [6] -0.076 | [7] -0.002 | [8] 0.032 | IRAK-1-4 Inhibitor I -0.039 | ibrutinib -0.008 | [9] 0.004 | ralimetinib 0.026 | [10] 0.005 | [11] -0.034 | [12] -0.011 | [13] -0.019 | [15] 0 | [16] 0.047
active: [14] 0.239

OSBPL3 isoform 2 (UniProt Q9H4L5)
inactive: erlotinib 0.292 | [1] 0.206 | [2] 0.038 | [3] 0.079 | [4] -0.04 | [5] 0.189 | [6] 0.135 | [7] -0.001 | [8] -0.018 | IRAK-1-4 Inhibitor I -0.183 | ibrutinib 0.031 | [9] -0.007 | ralimetinib 0.019 | [10] 0.004 | [11] -0.033 | [12] 0.018 | [13] 0.02 | [14] 0.015 | [15] 0.057 | [16] -0.016

MTMR6 (UniProt Q9Y217)
inactive: erlotinib 0.01 | [1] 0.044 | [2] 0.002 | [3] -0.008 | [4] -0.004 | [5] -0.009 | [6] -0.052 | [7] -0.013 | [8] 0.015 | IRAK-1-4 Inhibitor I -0.013 | ibrutinib 0.011 | [9] -0.02 | ralimetinib 0.041 | [10] 0.026 | [11] 0.043 | [12] -0.044 | [13] 0.006 | [14] 0.121 | [15] 0.011 | [16] -0.006

NNMT (UniProt P40261)
inactive: erlotinib -0.015 | [1] 0.003 | [2] 0.045 | [3] -0.001 | [4] -0.003 | [5] 0.032 | [6] -0.019 | [7] -0.002 | [8] -0.006 | IRAK-1-4 Inhibitor I -0.024 | ibrutinib -0.026 | [9] -0.037 | ralimetinib 0.011 | [10] -0.019 | [11] -0.05 | [12] -0.053 | [13] 0.026 | [14] 0.06 | [15] 0.016 | [16] -0.034

PARP14 (UniProt Q460N5)
Chain of UniProt Q460N5 (Q460N5 whole entry, looked up): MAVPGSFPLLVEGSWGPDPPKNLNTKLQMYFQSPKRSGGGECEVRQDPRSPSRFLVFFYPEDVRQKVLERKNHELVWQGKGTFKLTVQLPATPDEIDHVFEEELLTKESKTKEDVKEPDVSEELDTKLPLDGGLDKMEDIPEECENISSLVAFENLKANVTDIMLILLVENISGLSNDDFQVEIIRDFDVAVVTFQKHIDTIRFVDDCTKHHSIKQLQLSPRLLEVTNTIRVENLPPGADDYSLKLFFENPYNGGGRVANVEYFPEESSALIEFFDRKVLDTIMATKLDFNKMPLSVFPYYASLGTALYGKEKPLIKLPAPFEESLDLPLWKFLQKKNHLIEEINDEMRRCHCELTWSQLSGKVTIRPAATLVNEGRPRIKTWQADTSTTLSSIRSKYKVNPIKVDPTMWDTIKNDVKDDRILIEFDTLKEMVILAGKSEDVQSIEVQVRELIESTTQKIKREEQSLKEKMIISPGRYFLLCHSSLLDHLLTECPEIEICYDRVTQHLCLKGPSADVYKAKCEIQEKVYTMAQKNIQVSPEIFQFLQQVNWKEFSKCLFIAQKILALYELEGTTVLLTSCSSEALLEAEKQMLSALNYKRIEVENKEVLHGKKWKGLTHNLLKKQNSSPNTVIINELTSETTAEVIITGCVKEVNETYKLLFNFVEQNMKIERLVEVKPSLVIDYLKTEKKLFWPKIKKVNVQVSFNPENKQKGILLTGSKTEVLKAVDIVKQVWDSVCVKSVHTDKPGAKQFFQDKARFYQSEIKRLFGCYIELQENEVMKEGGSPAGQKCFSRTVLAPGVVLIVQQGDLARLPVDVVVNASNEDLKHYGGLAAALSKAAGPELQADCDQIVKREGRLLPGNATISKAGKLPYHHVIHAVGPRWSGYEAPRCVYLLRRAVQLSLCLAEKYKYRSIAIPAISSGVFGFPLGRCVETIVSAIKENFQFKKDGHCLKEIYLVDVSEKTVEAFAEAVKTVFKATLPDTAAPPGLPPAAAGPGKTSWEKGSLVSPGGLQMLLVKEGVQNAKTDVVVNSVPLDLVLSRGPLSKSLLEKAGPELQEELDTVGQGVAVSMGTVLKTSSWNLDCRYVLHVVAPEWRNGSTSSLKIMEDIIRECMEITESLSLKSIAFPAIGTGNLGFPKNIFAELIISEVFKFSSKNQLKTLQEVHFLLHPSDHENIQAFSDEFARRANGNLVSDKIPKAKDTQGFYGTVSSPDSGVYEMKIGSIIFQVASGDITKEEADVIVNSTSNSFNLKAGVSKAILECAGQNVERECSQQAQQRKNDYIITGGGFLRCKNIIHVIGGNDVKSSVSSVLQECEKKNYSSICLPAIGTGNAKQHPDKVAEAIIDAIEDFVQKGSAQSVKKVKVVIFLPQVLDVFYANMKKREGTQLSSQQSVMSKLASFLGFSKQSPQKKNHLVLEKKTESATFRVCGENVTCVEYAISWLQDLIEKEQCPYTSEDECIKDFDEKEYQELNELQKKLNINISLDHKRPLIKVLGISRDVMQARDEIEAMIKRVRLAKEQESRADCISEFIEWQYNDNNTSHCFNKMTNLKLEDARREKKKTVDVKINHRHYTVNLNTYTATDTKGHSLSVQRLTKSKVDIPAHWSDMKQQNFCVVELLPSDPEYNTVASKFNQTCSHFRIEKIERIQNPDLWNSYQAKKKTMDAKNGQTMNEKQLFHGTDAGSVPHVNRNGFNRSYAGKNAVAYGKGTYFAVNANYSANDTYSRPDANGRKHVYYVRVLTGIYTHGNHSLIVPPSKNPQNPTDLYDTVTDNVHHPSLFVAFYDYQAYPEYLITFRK
inactive: erlotinib 0.06 | [1] -0.037 | [2] 0.012 | [3] -0.032 | [4] 0.081 | [5] 0.005 | [6] -0.166 | [7] -0.025 | [8] 0.062 | IRAK-1-4 Inhibitor I -0.095 | ibrutinib 0.029 | [9] -0.051 | ralimetinib -0.03 | [10] 0.015 | [11] 0.074 | [12] 0.049 | [13] 0.011 | [14] -0.007 | [15] 0.002 | [16] -0.135

OCRL (UniProt Q01968)
inactive: erlotinib -0.057 | [1] -0.031 | [2] 0.04 | [3] 0.085 | [4] -0.012 | [5] 0.054 | [6] -0.1 | [7] 0.02 | [8] 0.055 | IRAK-1-4 Inhibitor I 0.068 | ibrutinib 0.051 | [9] -0.038 | ralimetinib -0.016 | [10] 0.016 | [11] 0.044 | [12] 0.013 | [13] 0.036 | [14] 0.022 | [15] -0.002 | [16] 0.033

NFATC2IP (UniProt Q8NCF5)
Chain of UniProt Q8NCF5 (Q8NCF5 whole entry, looked up): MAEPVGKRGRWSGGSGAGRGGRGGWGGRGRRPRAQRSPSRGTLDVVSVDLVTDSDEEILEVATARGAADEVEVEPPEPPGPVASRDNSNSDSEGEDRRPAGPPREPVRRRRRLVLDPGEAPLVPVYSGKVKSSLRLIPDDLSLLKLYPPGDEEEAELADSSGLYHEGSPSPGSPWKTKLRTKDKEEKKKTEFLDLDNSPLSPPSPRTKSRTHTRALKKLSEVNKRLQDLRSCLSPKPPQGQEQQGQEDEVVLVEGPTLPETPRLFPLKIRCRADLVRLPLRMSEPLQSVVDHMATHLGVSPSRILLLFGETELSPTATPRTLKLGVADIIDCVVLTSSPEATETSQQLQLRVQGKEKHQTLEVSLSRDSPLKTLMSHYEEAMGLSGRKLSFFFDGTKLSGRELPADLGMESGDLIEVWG
inactive: erlotinib 0.001 | [1] 0.026 | [2] -0.036 | [3] 0.006 | [4] 0.016 | [5] 0.031 | [6] -0.071 | [7] 0.013 | [8] -0.016 | IRAK-1-4 Inhibitor I -0.009 | ibrutinib 0.015 | [9] -0.037 | ralimetinib 0 | [10] -0.052 | [11] 0.01 | [12] -0.021 | [13] -0.019 | [14] -0.047 | [15] 0.013 | [16] 0.011

MT-ND1 (UniProt P03886)
inactive: erlotinib -0.061 | [1] -0.227 | [2] -0.14 | [3] 0.055 | [4] -0.036 | [5] -0.005 | [6] 0.061 | [7] -0.038 | [8] 0.02 | IRAK-1-4 Inhibitor I 0.004 | ibrutinib 0.032 | [9] -0.006 | ralimetinib 0.061 | [10] -0.101 | [11] -0.052 | [12] 0.056 | [13] -0.007 | [14] 0.055 | [15] -0.005 | [16] 0.088

NFIC (UniProt P08651)
Chain of UniProt P08651 (P08651 whole entry, looked up): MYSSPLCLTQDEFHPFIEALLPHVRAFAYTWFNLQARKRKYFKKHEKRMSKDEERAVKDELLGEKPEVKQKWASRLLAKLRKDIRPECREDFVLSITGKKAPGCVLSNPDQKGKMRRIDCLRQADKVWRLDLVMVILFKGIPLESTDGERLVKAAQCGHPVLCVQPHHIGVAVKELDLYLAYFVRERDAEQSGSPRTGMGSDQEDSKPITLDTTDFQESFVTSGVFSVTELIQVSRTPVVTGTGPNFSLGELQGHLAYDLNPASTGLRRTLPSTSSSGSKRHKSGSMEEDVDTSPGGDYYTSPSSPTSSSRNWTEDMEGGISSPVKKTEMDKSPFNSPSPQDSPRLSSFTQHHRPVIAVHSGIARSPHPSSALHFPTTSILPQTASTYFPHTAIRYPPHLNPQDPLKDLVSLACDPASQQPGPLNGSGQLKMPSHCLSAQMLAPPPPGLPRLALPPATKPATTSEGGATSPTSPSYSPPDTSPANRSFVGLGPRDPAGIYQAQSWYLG
inactive: erlotinib 0.014 | [1] 0.063 | [2] -0.044 | [3] 0.025 | [4] 0.001 | [5] -0.084 | [6] -0.082 | [7] -0.016 | [8] -0.032 | IRAK-1-4 Inhibitor I 0.052 | ibrutinib -0.019 | [9] 0.014 | ralimetinib 0.009 | [10] -0.058 | [11] 0.235 | [12] -0.038 | [13] -0.044 | [14] 0.049 | [15] 0.04 | [16] -0.082

NUP160 (UniProt Q12769)
inactive: erlotinib 0.038 | [1] 0.041 | [2] -0.033 | [3] -0.006 | [4] 0.038 | [5] -0.012 | [6] -0.075 | [7] -0.029 | [8] 0.015 | IRAK-1-4 Inhibitor I -0.013 | ibrutinib 0.063 | [9] -0.007 | ralimetinib 0.062 | [10] 0.017 | [11] -0.021 | [12] 0.01 | [13] 0.005 | [14] 0.012 | [15] -0.021 | [16] 0.001
